# The full list was thinned out, with hits kept by preference.
# BL2 CD40 inh: CD40 pathway inhibition in BL2 cells; 83,000 compounds, 0.94% hits; BL2 NF-kB luciferase reporter, CD40L-induced, 4 h; inhibition, % at 10 µM; AID 1053188;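 active = mean inhibition of at least 50% with a set share of replicates also reaching that level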;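 note: 0% = neutral control wells and 100% = IKK inhibitor VII at 50 µM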
# * marks the source's active call; other numbers are inactive results; [ ] = remark or other dose.
SMILES,BL2 CD40 inh
O=C(CS(=O)(=O)c1ccc(F)cc1)N1CCN(c2ccccc2)CC1,-22.0
O=C(Nc1ccc(F)cc1)N1CC(=O)N2[C@H](CO)[C@@H](c3ccc(C4=CCCC4)cc3)[C@H]2C1,22.1[25 µM]
COc1ccc(N2CCN(C(=O)Cn3c(=O)[nH]c4ccccc4c3=O)CC2)cc1,28.8*
CC(C)NC(=O)N(C)C[C@H]1Oc2ccc(N(C)C)cc2C(=O)N(C)C[C@H]1C,13.3
CCN(CC(=O)Nc1c(F)cccc1F)C(=O)/C=C/c1ccc(C)o1,84.0*
COc1ccc(-c2ccc3c(c2)[C@@H]2[C@@H](CCN2C(=O)Nc2ccccc2OC)[C@@H](CO)N3C)cc1,-10.2[25 µM]
O=C(c1ccc2c(c1)OCO2)N1CC[C@@H]2[C@H]1c1cc(C#Cc3ccccc3)ccc1N[C@@H]2CO,-4.4[25 µM]
